According to PubChem BioAssay (NCI):
The panel holds about 79,000 compounds, 15% with a hit somewhere; the sample as a whole holds those more often. Cut-off read from the data, not from the text of the source: active = growth inhibition above about 70%; inactive = the rest.

Columns and labels:
[1] = NCI Yeast Anticancer Drug Screen. Data for the rad50 strain (AID 155);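 note: 0% = growth of vehicle-only cultures of the same strain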; details: S. cerevisiae rad50 strain growth inhibition; at 50.0 µM; active compounds read high
Procedure, shortened: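 Compounds were tested on a yeast strain with an engineered DNA damage repair alteration; the reported value is growth inhibition normalised to vehicle treatment.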

[2] = NCI Yeast Anticancer Drug Screen. Data for the mec2-1 strain (AID 157); details: S. cerevisiae mec2-1 strain, at 50.0 µM, active compounds read high
Procedure, shortened: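 Readout is yeast growth inhibition, normalised to vehicle-treated controls, in the mec2-1 strain exposed to compound.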

[3] = NCI Yeast Anticancer Drug Screen. Data for the sgs1 mgt1 strain (AID 161);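 note: 0% = growth of cultures given vehicle only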; details: S. cerevisiae sgs1 mgt1 strain, at 50.0 µM, active compounds read high
Procedure, shortened: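 Yeast cells carrying a defined DNA-repair defect were exposed to test compounds. Growth inhibition was measured relative to vehicle-treated controls.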

[4] = NCI Yeast Anticancer Drug Screen. Data for the cln2 rad14 strain (AID 165);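 note: 0% = growth equal to vehicle treated cultures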; details: S. cerevisiae cln2 rad14 strain, at 50.0 µM, active compounds read high
Procedure, shortened: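 Relative to vehicle controls, growth inhibition of compound-treated cln2 rad14 yeast was recorded.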

[5] = NCI Yeast Anticancer Drug Screen. Data for the bub3 strain (AID 167); details: S. cerevisiae bub3 mutant strain, at 50.0 µM, active compounds read high
Procedure, shortened: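 Growth of a checkpoint-deficient yeast mutant is measured after compound exposure. Values represent inhibition relative to vehicle.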

[6] = NCI Yeast Anticancer Drug Screen. Data for the mlh1 rad18 strain (AID 175); details: S. cerevisiae mlh1 rad18 strain growth inhibition; at 50.0 µM; active compounds read high
Procedure, shortened: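 Test agents were incubated with a yeast strain of defined genotype (DNA damage repair defect). Inhibition of growth was derived by comparison with vehicle-exposed cultures.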

Measured: growth inhibition

CCN(CC)c1nc(Cl)nc(C(N)=O)c1N
inactive: [1] 4.85% | [2] -8.25% | [3] -10.4% | [4] -16.1% | [5] -1.2% | [6] -10.4%

Cn1ncc2c(=S)nc[nH]c21
inactive: [1] -15.2% | [2] -4.9% | [3] -2.5% | [4] -18.2% | [5] 2.65% | [6] -13.8%

CC(C)NNC(=O)c1ccc(N)cc1
inactive: [1] 16.1% | [2] 6.05% | [3] 4.55% | [4] 6.55% | [5] 4.8% | [6] 6.35%

COc1ccc(-c2c(C(C)=O)c(-c3ccccc3)n(C3OC(CO)C(O)C(O)C3O)c(=S)c2C#N)cc1 (stereo not drawn)
inactive: [1] -17.7% | [2] -3.7% | [3] 6.6% | [4] 3.95% | [5] 1.3% | [6] 6.2%

CC1C2=C(CCCC2=O)O/C1=N\O (stereo not drawn)
inactive: [1] 11.4% | [2] -6.85% | [3] -0.85% | [4] -24.9% | [5] 6.7% | [6] 12.2%

CCCCCCCCCCCCCCCCCCCCCCCCCCCCCCCCCCCCSC(=N)N
inactive: [1] 8.25% | [2] 0.45% | [3] 3.8% | [4] -7.05% | [5] -0.25% | [6] 12.8%

CC1CC=CCC1C(=O)OC/C=C/COC(=O)C1CC=CCC1C (stereo not drawn)
inactive: [1] 29.4% | [2] -19.9% | [3] 8.65% | [4] -9.9% | [5] 14.9% | [6] -4.65%

O=Cc1cc(O)ccc1[N+](=O)[O-]
inactive: [1] 11.4% | [2] -19.2% | [3] -9.55% | [4] 13.3% | [5] -13.4% | [6] 16.1%

CC1CCCc2c1c1ccc3c(O)cccc3c1oc2=O (stereo not drawn)
inactive: [1] -10% | [2] -4.15% | [3] -15.4% | [4] 16.9% | [5] -5.95% | [6] -18.9%

O=S1(=O)C2C=CCC1C(Cl)CC2 (stereo not drawn)
inactive: [1] -7.7% | [2] 29.9% | [3] 36% | [4] -24.4% | [5] 24.9% | [6] -5.25%

CCC(=O)/C=C/c1ccccc1O
inactive: [1] 11.6% | [2] 9.55% | [3] 31.4% | [4] 17.4% | [5] 20.4% | [6] 13.3%

CN(C)c1cccc2c1C(=O)C=CC21c2ccc(N(C)C)c3c(N(C)C)ccc(c23)C(c2ccccc2)C1c1ccccc1 (stereo not drawn)
inactive: [1] -6.15% | [2] -11.4% | [3] -4.55% | [4] -27.3% | [5] -31.6% | [6] -8.75%

O=C(/C=C(/Nc1ccccc1)c1ccccc1)c1ccccc1
inactive: [1] 7.3% | [2] 11.4% | [3] 8.9% | [4] 35.5% | [5] 15.9% | [6] 34.2%

CC(C)(C)C(=O)OCN1CCOCC1
inactive: [1] -10.6% | [2] 10.9% | [3] 0.65% | [4] -47.8% | [5] -9.15% | [6] -10.2%

C1CSC[C@H]2COC[C@@H](CSCCS1)S2
inactive: [1] -0.5% | [2] 4.25% | [3] -2.55% | [4] 18.9% | [5] 9.05% | [6] -7.9%

Cc1nn(-c2nc(-c3ccccc3)cs2)c(C)c1C
inactive: [1] -6.05% | [2] -8.6% | [3] -20.6% | [4] 2.9% | [5] -0.5% | [6] -8.2%

CC1CCC23C1CC(CC(=O)C2(C)O)C3(C)C (stereo not drawn)
inactive: [1] 4.75% | [2] 6% | [3] 5.2% | [4] -49.4% | [5] -21.1% | [6] 5.05%

N#CC(O)CCOCc1ccccc1 (stereo not drawn)
inactive: [1] 9% | [2] -10.1% | [3] -5.45% | [4] -18.9% | [5] -5% | [6] -14.2%

CC(=O)Nc1cccc([N+](=O)[O-])c1
inactive: [1] 8.25% | [2] -10.3% | [3] 8.65% | [4] -7.85% | [5] -2.7% | [6] -19.6%

OCCN(Cc1ccccc1)C(c1ccccc1)C(O)c1ccccc1 (stereo not drawn)
inactive: [1] -2.8% | [2] 7.65% | [3] 24.2% | [4] 29.2% | [5] 1.7% | [6] 1.3%

CC(C)(OC(=O)c1ccc([N+](=O)[O-])cc1)C1CC1
inactive: [1] -12.1% | [2] 1.55% | [3] -23.6% | [4] -28.9% | [5] -11.1% | [6] -24.4%

O=S(=O)(C/C=C/COc1ccccc1)c1ccc2ccccc2c1
inactive: [1] 3.05% | [2] 2.65% | [3] 23.8% | [4] 3.6% | [5] -5.85% | [6] -12.9%

COC(=O)c1ccc(C(=O)OC)c2nc3cc(Cl)ccc3nc12
inactive: [1] -7.05% | [2] -10.2% | [3] -35.5% | [4] -29.2% | [5] -10.6% | [6] -40.1%

CCOC(=O)/C=C(/C)N(CC)CC
inactive: [1] 23.9% | [2] -4% | [3] 12.2% | [4] 11.3% | [5] -5.05% | [6] 19.9%

Cn1nc2ccc([N+](=O)[O-])cc2[n+]1[O-]
inactive: [1] 28.4% | [2] -2.45% | [3] -2.8% | [4] -19.4% | [5] 0.05% | [6] -17.2%

CCOC(=O)c1ccc(N=Nc2ccc(N(CCC#N)CCC#N)cc2C)cc1
inactive: [1] -47.5% | [2] -50.6% | [3] -27.4% | [4] -4.4% | [5] -36.8% | [6] -24.5%

O=C(NCCN1CCCC1)NC1CCCCC1
inactive: [1] -2.25% | [2] 2.35% | [3] 3.85% | [4] -69.5% | [5] 8.2% | [6] 14.8%

CO[C@H]1C[C@H]2[C@@H]3CCC4=CC(=O)C=C[C@]4(C)[C@@]3(F)[C@@H](O)C[C@]2(C)[C@@]1(O)C(=O)COC(C)=O
inactive: [1] 6.55% | [2] -0.35% | [3] 22.8% | [4] 33.2% | [5] 1.05% | [6] -6.55%

CS(=O)(=O)N1CCCN(S(C)(=O)=O)COC1
inactive: [1] 6.2% | [2] -6.65% | [3] -8.75% | [4] -2.45% | [5] 13.4% | [6] -0.35%

CN(CCO)CC(O)Cn1cnc2c(N)ncnc21 (stereo not drawn)
inactive: [1] -12.5% | [2] -17.8% | [3] -31.5% | [4] 10.7% | [5] -19.4% | [6] 19.8%

CSc1n[n+](-c2ccccc2)cs1
inactive: [1] 6.3% | [2] 6.15% | [3] 4.4% | [4] 6.9% | [5] 21.7% | [6] -3.35%

C[n+]1ccc(Nc2ccc(NC(=O)c3ccc(N)cc3)cc2)cc1
inactive: [1] 12.9% | [2] 20.4% | [3] 8.6% | [4] -5.05% | [5] 6.25% | [6] 17.4%

CCN(CC)CCN1Cc2ccccc2C1
inactive: [1] -4.8% | [2] 3.85% | [3] -1.7% | [4] -14.1% | [5] 7.4% | [6] 2.45%

COC(=NC(C)C)NC(C)C
inactive: [1] 6.3% | [2] -17.2% | [3] 5.65% | [4] 14.2% | [5] 5.4% | [6] 14.4%

CCOC(=O)C1(Br)C(c2ccccc2)NC(=O)N(C2OC(COC(=O)c3ccccc3)C(OC(=O)c3ccccc3)C2OC(=O)c2ccccc2)C1(C)Br (stereo not drawn)
inactive: [1] -25.4% | [2] -28.4% | [3] -27.9% | [4] 6.4% | [5] 7% | [6] -22.8%

COc1cccc2c1C(CO)N1C(C#N)C3CC(C(=O)O)C(C1C2)N3C (stereo not drawn)
inactive: [1] 0.25% | [2] -5.9% | [3] -28.3% | [4] 3.4% | [5] 8% | [6] -2.45%

CCCCS(=O)(=O)N1CCCC1
inactive: [1] 4.15% | [2] -10.3% | [3] 1.9% | [4] -28.2% | [5] -5% | [6] -5.85%

O=C(O)C12C3CCC(CC3)C1(C(=O)O)C1CCC2C1 (stereo not drawn)
inactive: [1] -57.6% | [2] -12.4% | [3] -12.1% | [4] -24.1% | [5] 5.05% | [6] -1.2%
